From PubChem BioAssay AID1159580 (chemical genetic matrix, 2015)
In all, about 5,500 compounds went through this assay and about 2,000 (36%) were called active. About 18% were inconclusive and are not listed. No stated cut-off is given here; in the data, active means normalized growth mostly below about 0.91 (no sharp cut-off); inconclusive means no clear call, values can overlap the other calls; inactive means mostly above about 0.92. Some of the results follow.

Assay: chemical genetic growth profiling, strain panel (AID 1159580);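 further: tested at 20 µM; growth read once vehicle control cultures reached saturation at 30 °C; 1 = growth at the plate median or of vehicle wells; lower values mean less growth of the strain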
Details: S. cerevisiae deletion strains, growth OD

Measured: normalized growth

COc1ccc(CCN(C)CCCC(C#N)(c2cc(OC)c(OC)c(OC)c2)C(C)C)cc1OC (stereo not given)
inactive: locus YAL040C, strain CLN3, hits give low values 1.01 | locus YCL061C, strain MRC1 (second series), hits give low values 0.995 | locus YDR150W, strain NUM1, hits give low values 1.01 | locus YDR363W, strain ESC2, hits give low values 0.97 | locus YER002W, strain NOP16, hits give low values 1.03 | locus YGR078C, strain PAC10, hits give low values 1.03 | locus YJR075W, strain HOC1, hits give low values 1 | locus YMR307W, strain GAS1, hits give low values 1.02 | locus YNL153C, strain GIM3, hits give low values 1.02 | locus YNL175C, strain NOP13, hits give low values 1.01 | locus YNL197C, strain WHI3, hits give low values 1.01 | locus YNL224C, strain SQS1, hits give low values 1.01 | locus YOR083W, strain WHI5 (second series), hits give low values 1 | locus YPL055C, strain LGE1, hits give low values 1 | locus YPL241C, strain CIN2, hits give low values 1.01
